Reference: PubChem BioAssay (EPA / NIEHS)
Active and inactive are the calls of the source. How the source made its calls: active means hit-call score of the fitted dose curve at least 0.9, where 1 is the maximum; inactive means score below 0.9.

Columns and labels:
Settings in all cases: mRNA level, 48 h; actives raise or lower the signal
[1] = read-out: Alpha-fetoprotein (AFP) gene, AFP (gene 174); assay: LTEA_HepaRG_AFP: Life Technologies and Expression Analysis (LTEA) Assay for Alpha-fetoprotein (AFP) gene using HepaRG (AID 2283472)
Method in brief: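 Differentiated human HepaRG cells exposed 48 h in serum-free induction medium, 8-point half-log series from 100 uM in 0.5% DMSO, duplicate. AFP mRNA by qRT-PCR, normalized to ACTB, GAPDH, POLR2A; bidirectional fit vs DMSO.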

BCL2L11 (gene 10018) = assay: LTEA_HepaRG_BCL2L11: Life Technologies and Expression Analysis (LTEA) Assay for Bcl-2 (BCL2L11) gene using HepaRG (AID 2283473)
Method in brief: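 Cells were plated, cultured 48 h, switched to serum-free induction medium, then dosed in duplicate for 48 h at eight half-log concentrations up to 100 uM. Lysates underwent RNA isolation and TaqMan qRT-PCR; gain or loss versus DMSO was fitted.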

[2] = read-out: Apolipoprotein A-V (APOA5) gene, APOA5 (gene 116519); assay: LTEA_HepaRG_APOA5: Life Technologies and Expression Analysis (LTEA) Assay for Apolipoprotein A-V (APOA5) gene using HepaRG (AID 2283474)
Method in brief: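 Human liver HepaRG cells are treated 48 h with test chemicals (100 uM top, half-log dilutions, 0.5% DMSO). APOA5 mRNA induction or loss is measured by qRT-PCR relative to vehicle.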

[3] = read-out: Apoptosis regulator Bcl-2 (Homo sapiens) (UniProt P10415); assay: LTEA_HepaRG_BCL2: Life Technologies and Expression Analysis (LTEA) Assay for Bcl-2 gene using HepaRG (AID 2283475)
Method in brief: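 Differentiated human HepaRG cells in serum-free induction medium exposed 48 h, in duplicate, to 8-point half-log series from 100 uM in 0.5% DMSO. BCL2 mRNA by qRT-PCR (TaqMan/Fluidigm), normalized to ACTB, GAPDH, POLR2A; bidirectional fit against DMSO.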

[4] = read-out: Bcl-2 (BID) gene, BID (gene 637); assay: LTEA_HepaRG_BID: Life Technologies and Expression Analysis (LTEA) Assay for Bcl-2 (BID) gene using HepaRG (AID 2283476)
Method in brief: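 Gene expression by qRT-PCR in HepaRG cells after 48 h exposure, duplicate wells, eight half-log concentrations topping at 100 uM in 0.5% DMSO. Normalized to ACTB, GAPDH, POLR2A; bidirectional fitting relative to DMSO.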

Caspase-3 (Homo sapiens) = Caspase-3 (Homo sapiens) (UniProt P42574); assay: LTEA_HepaRG_CASP3: Life Technologies and Expression Analysis (LTEA) Assay for cysteine-aspartic acid protease (CASP3) using HepaRG (AID 2283477)
Method in brief: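 In HepaRG liver cells dosed for 48 h at up to 100 uM (eight-point, duplicate), CASP3 expression changes are scored by qRT-PCR. Activity is fitted in both directions with 0.5% DMSO as baseline.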

[5] = read-out: Cytochrome P450 (CYP24A1), CYP24A1 (gene 1591); assay: LTEA_HepaRG_CYP24A1: Life Technologies and Expression Analysis (LTEA) Assay for Cytochrome P450 (CYP24A1) using HepaRG (AID 2283478)
Method in brief: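 Human liver HepaRG cultures receive each chemical for 48 h across an eight-point half-log series topping at 100 uM in 0.5% DMSO. Induction or suppression of CYP24A1 mRNA is scored relative to vehicle after housekeeping-gene normalization.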

[6] = read-out: Cytochrome P450 (CYP1A2), CYP1A2 (gene 1544); assay: LTEA_HepaRG_CYP1A2: Life Technologies and Expression Analysis (LTEA) Assay for Cytochrome P450 (CYP1A2) using HepaRG (AID 2283479)
Method in brief: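 Assesses CYP1A2 mRNA in human HepaRG liver cells after 48 h chemical exposure at up to 100 uM. Values come from qRT-PCR with bidirectional curve fitting relative to DMSO.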

[7] = read-out: cysteine-aspartic acid protease (CASP8), CASP8 (gene 841); assay: LTEA_HepaRG_CASP8: Life Technologies and Expression Analysis (LTEA) Assay for cysteine-aspartic acid protease (CASP8) using HepaRG (AID 2283480)
Method in brief: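 Differentiated human HepaRG cells, plated 48 h then switched to serum-free induction medium, were exposed in duplicate for 48 h to 8 half-log concentrations up to 100 uM in 0.5% DMSO. CASP8 mRNA was quantified by qRT-PCR, normalized to ACTB/GAPDH/POLR2A.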

[8] = read-out: Cytochrome P450 (CYP2B6), CYP2B6 (gene 1555); assay: LTEA_HepaRG_CYP2B6: Life Technologies and Expression Analysis (LTEA) Assay for Cytochrome P450 (CYP2B6) using HepaRG (AID 2283481)
Method in brief: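 Using 48 h treatment of HepaRG cells in serum-free induction medium, concentrations spanned half-log steps from 100 uM in 0.5% DMSO vehicle. CYP2B6 mRNA induction or loss is scored by qRT-PCR against DMSO.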

[9] = read-out: Cytochrome P450 2C19 (Homo sapiens) (UniProt P33261); assay: LTEA_HepaRG_CYP2C19: Life Technologies and Expression Analysis (LTEA) Assay for CYP2C19 using HepaRG (AID 2283482)
Method in brief: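 Human HepaRG liver cells received test chemicals for 48 h (highest 100 uM, half-log dilutions in 0.5% DMSO). CYP2C19 mRNA induction or loss is read by multiplexed qRT-PCR and fitted in both directions versus vehicle.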

CYP2C8 (gene 1558) = assay: LTEA_HepaRG_CYP2C8: Life Technologies and Expression Analysis (LTEA) Assay for CYP2C8 using HepaRG (AID 2283483)
Method in brief: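 Differentiated human HepaRG cells were exposed for 48 h in serum-free induction medium to eight half-log concentrations up to 100 uM in 0.5% DMSO, in duplicate. CYP2C8 mRNA was measured by TaqMan qRT-PCR, normalized to ACTB, GAPDH and POLR2A, and fitted bidirectionally against DMSO.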

CYP2C9 (gene 1559) = assay: LTEA_HepaRG_CYP2C9: Life Technologies and Expression Analysis (LTEA) Assay for CYP2C9 using HepaRG (AID 2283484)
Method in brief: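 Differentiated human HepaRG cells were exposed 48 h in serum-free induction medium to eight half-log concentrations up to 100 uM in 0.5% DMSO. CYP2C9 mRNA was measured by qRT-PCR, normalized to ACTB, GAPDH and POLR2A, and fitted bidirectionally against DMSO.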

CYP2E1 (gene 1571) = assay: LTEA_HepaRG_CYP2E1: Life Technologies and Expression Analysis (LTEA) Assay for CYP2E1 using HepaRG (AID 2283485)
Method in brief: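 HepaRG cells, plated 48 h, then exposed 48 h in serum-free induction medium to eight half-log concentrations from 100 uM in 0.5% DMSO, duplicate. CYP2E1 mRNA by qRT-PCR, normalized to ACTB/GAPDH/POLR2A; bidirectional fit versus DMSO.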

CYP4A11 (gene 1579) = assay: LTEA_HepaRG_CYP4A11: Life Technologies and Expression Analysis (LTEA) Assay for CYP4A11 using HepaRG (AID 2283486)
Method in brief: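 Readout is CYP4A11 mRNA induction or suppression (qRT-PCR, ACTB/GAPDH/POLR2A normalization) in human HepaRG cells after 48 h chemical treatment, concentrations to 100 uM in 0.5% DMSO, fitted bidirectionally against vehicle.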

[10] = read-out: DNA damage-inducible transcript 3 (DDIT3), DDIT3 (gene 1649); assay: LTEA_HepaRG_DDIT3: Life Technologies and Expression Analysis (LTEA) Assay for DNA damage-inducible transcript 3 (DDIT3) using HepaRG (AID 2283488)
Method in brief: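 HepaRG cells, 48 h after plating, exposed 48 h in serum-free induction medium to 8 half-log concentrations up to 100 uM in 0.5% DMSO, in duplicate. DDIT3 mRNA measured by TaqMan qRT-PCR, normalized to ACTB, GAPDH and POLR2A. Fitted bidirectionally against DMSO.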

[11] = read-out: Pro-epidermal growth factor (Homo sapiens) (UniProt P01133); assay: LTEA_HepaRG_EGF: Life Technologies and Expression Analysis (LTEA) Assay for Epidermal growth factor (EGF) using HepaRG (AID 2283489)
Method in brief: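 EGF expression changes in human HepaRG cells are scored by bidirectional fitting relative to 0.5% DMSO controls. Chemicals are tested at eight half-log concentrations up to 100 uM for 48 h in serum-free induction medium.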

[12] = read-out: Early growth response protein 1 (EGR1) transcription factor, EGR1 (gene 1958); assay: LTEA_HepaRG_EGR1: Life Technologies and Expression Analysis (LTEA) Assay for Early growth response protein 1 (EGR1) transcription factor using HepaRG (AID 2283490)
Method in brief: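 Differentiated human HepaRG cells in serum-free induction medium were exposed in duplicate for 48 h to eight concentrations (top 100 uM, half-log steps) in 0.5% DMSO. EGR1 mRNA was quantified by qRT-PCR, normalized to ACTB, GAPDH and POLR2A, and fitted bidirectionally versus DMSO.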

[13] = read-out: Ezrin (EZR), EZR (gene 7430); assay: LTEA_HepaRG_EZR: Life Technologies and Expression Analysis (LTEA) Assay for Ezrin (EZR) using HepaRG (AID 2283491)
Method in brief: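 EZR transcript levels came from Fluidigm qRT-PCR and were normalized to three housekeeping genes after 48 h chemical exposure of HepaRG cells. Dosing used an 8-point half-log series with a 100 uM top concentration in 0.5% DMSO, tested in duplicate; both directions were fitted versus vehicle.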

[14] = read-out: Cytochrome P450 3A4 (Homo sapiens) (UniProt P08684); assay: LTEA_HepaRG_CYP3A4: Life Technologies and Expression Analysis (LTEA) Assay for CYP3A4 using HepaRG (AID 2283487)
Method in brief: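 Differentiated HepaRG cells, plated 48 h, then dosed 48 h in serum-free induction medium with 0.5% DMSO, 8 half-log concentrations up to 100 uM, duplicate. CYP3A4 mRNA by qRT-PCR, normalized to ACTB/GAPDH/POLR2A; bidirectional fit versus DMSO.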

Measured: AC50

Chain of Caspase-3 (Homo sapiens) (P42574 whole entry, looked up): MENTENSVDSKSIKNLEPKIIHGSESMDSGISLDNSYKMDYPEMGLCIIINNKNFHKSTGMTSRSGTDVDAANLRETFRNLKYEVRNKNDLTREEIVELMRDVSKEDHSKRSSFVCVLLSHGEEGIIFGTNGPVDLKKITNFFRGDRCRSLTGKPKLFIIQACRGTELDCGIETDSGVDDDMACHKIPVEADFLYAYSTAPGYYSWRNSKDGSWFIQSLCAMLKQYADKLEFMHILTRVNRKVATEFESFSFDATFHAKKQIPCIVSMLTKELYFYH
Chain of Cytochrome P450 3A4 (Homo sapiens) (P08684 whole entry, looked up): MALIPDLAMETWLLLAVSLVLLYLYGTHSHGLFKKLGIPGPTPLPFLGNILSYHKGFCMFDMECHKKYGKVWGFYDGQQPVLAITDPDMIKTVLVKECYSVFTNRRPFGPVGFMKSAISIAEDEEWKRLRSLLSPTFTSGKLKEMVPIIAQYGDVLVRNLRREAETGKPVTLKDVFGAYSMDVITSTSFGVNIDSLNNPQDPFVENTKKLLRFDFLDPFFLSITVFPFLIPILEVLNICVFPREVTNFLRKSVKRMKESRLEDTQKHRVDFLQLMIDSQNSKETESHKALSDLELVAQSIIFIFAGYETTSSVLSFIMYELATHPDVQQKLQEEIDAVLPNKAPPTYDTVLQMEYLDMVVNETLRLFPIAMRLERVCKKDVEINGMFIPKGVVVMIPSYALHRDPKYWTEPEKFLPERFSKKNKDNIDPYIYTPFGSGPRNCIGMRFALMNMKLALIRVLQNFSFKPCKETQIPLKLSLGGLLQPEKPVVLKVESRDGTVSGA
Chain of Cytochrome P450 2C19 (Homo sapiens) (P33261 whole entry, looked up): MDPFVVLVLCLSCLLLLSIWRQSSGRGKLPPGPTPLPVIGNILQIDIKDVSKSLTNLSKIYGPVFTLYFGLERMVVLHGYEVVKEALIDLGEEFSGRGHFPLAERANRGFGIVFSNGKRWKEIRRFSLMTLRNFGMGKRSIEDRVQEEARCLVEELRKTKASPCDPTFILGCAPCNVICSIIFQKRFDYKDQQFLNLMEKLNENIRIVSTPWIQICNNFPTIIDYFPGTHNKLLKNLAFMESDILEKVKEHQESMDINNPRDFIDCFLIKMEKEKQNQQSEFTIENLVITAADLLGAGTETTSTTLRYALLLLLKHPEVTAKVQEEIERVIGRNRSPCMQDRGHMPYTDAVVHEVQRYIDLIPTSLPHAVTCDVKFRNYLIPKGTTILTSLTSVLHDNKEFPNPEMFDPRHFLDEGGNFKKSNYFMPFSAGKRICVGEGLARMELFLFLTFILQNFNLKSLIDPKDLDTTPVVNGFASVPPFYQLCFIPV
Chain of Apoptosis regulator Bcl-2 (Homo sapiens) (P10415 whole entry, looked up): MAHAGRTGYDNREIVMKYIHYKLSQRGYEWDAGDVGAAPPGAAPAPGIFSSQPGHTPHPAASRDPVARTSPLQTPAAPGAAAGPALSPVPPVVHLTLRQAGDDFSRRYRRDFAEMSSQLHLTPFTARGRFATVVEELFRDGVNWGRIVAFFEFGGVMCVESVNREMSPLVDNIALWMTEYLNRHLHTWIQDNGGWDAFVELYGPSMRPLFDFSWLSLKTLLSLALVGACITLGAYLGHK

CN(C)c1ccccc1
inactive: [1] | BCL2L11 (gene 10018) | [2] | [3] | [4] | Caspase-3 (Homo sapiens) | [5] | [6] | [7] | [9] | CYP2C8 (gene 1558) | CYP2C9 (gene 1559) | CYP2E1 (gene 1571) | CYP4A11 (gene 1579) | [10] | [11] | [12] | [13]
active: [8] 33.4 µM

CCC[CH2][Sn]([Cl])([CH2]CCC)[CH2]CCC
inactive: [4] | Caspase-3 (Homo sapiens) | [5] | [7] | CYP4A11 (gene 1579) | [13]
active: [1] 0.59 µM | BCL2L11 (gene 10018) 11.7 µM | [2] 2.03 µM | [3] 3.08 µM | [6] 1.58 µM | [8] 2.53 µM | [9] 1.37 µM | CYP2C8 (gene 1558) 2.42 µM | CYP2C9 (gene 1559) 2.23 µM | CYP2E1 (gene 1571) 0.505 µM | [14] 2.27 µM | [10] 2.28 µM | [12] 50 µM

N#CC(Br)(Br)C(N)=O
inactive: [1] | BCL2L11 (gene 10018) | [2] | [3] | [4] | Caspase-3 (Homo sapiens) | [5] | [6] | [7] | [8] | [9] | CYP2C8 (gene 1558) | CYP2C9 (gene 1559) | CYP2E1 (gene 1571) | CYP4A11 (gene 1579) | [14] | [10] | [11] | [12] | [13]

OCCCl
inactive: [1] | BCL2L11 (gene 10018) | [2] | [3] | [4] | Caspase-3 (Homo sapiens) | [5] | [6] | [7] | [9] | CYP2C8 (gene 1558) | CYP2C9 (gene 1559) | CYP2E1 (gene 1571) | CYP4A11 (gene 1579) | [14] | [10] | [11] | [12] | [13]
active: [8] 50 µM
